# Inconclusive results are not listed. Entries that show only a call come without a potency. Activity calls are given as the source filed them. The call rests on the fitted dose curve; in most records, active means well fitted curve in the direction sought with a large enough effect in the repeat runs; inconclusive means weak or mixed curves; inactive means no such curve, though single readings can be large; an effect the other way counts as inactive or inconclusive.
# Experiment: qHTS RealTime-Glo MT Cell Viability Assay in HEK293 cells - 0 hour (AID 1224880); further: top concentration of the series differs between compounds; nearly all actives have a fitted effect of over 45% in size
# Conditions: RealTime-Glo luminescence; series mostly up to 76.8 µM
# Method in brief: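 Viable HEK293 cells reduce a cell-permeant prosubstrate; the product diffuses out and is consumed by NanoLuc in the medium to give light. Compounds went in after a 5 h incubation and plates were read over the treatment course.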
row,Structure (SMILES),outcome
1,O=C(O)c1ccccc1S,inactive
2,NC(=O)CCCCC1CCSS1 (configuration not stated),inactive
3,CCN(CC)C(=O)c1ccc(O)c(OC)c1,inactive
4,Nc1ncnc2c1ncn2Cc1c(F)cccc1Cl,inactive
5,Fc1ccccc1-c1ccccc1,inactive
6,CN(C)C(=O)C(CCN1CCC(O)(c2ccc(Cl)cc2)CC1)(c1ccccc1)c1ccccc1,inactive
7,COC(=O)[C@H]1[C@H]2C[C@@H]3c4[nH]c5cc(OC)ccc5c4CCN3C[C@H]2C[C@@H](OC(=O)COc2ccc(OC)cc2)[C@@H]1OC,inactive
8,C=C(C)[C@@H]1CCC2=CC(=O)C[C@@H](C)[C@]2(C)C1,inactive
9,[O-][N+](=Nc1ccccc1)c1ccccc1,inactive
10,c1ccc(CCCc2ccccn2)cc1,inactive
11,CC(C)CCOC(=O)CC(C)C,inactive
12,Cc1ccccc1C(=O)O,inactive
13,CCCCCCCCCCCCCCCCCCOCC(O)CO (configuration not stated),inactive
14,C=C(C)C(=O)NCCC[N+](C)(C)C,inactive
15,CCCCc1ccc2cccc(S(=O)(=O)O)c2c1,inactive
16,NC(=O)c1ncn([C@@H]2O[C@H](CO)[C@@H](O)[C@H]2O)c1O,inactive
17,C[C@H]1O[C@@H](n2cc(F)c(=O)[nH]c2=O)[C@H](O)[C@@H]1O,inactive
18,CCCCOCC(C)OCC(C)O (configuration not stated),inactive
19,NC(=O)Nc1nc2ccccc2[nH]1,inactive
20,CC(C)c1cccc(C(C)C)c1N,inactive
21,CC(C)(C)CC(C)(C)N,inactive
22,CC/C=C\CCCCO,inactive
23,CCO[Si](C)(OCC)OCC,inactive
24,CC1(C)SC(C)(C)SC(C)(C)S1,inactive
25,Nc1nc(F)nc2c1ncn2[C@@H]1O[C@H](CO)[C@@H](O)[C@@H]1O,inactive
26,C=C(C)C(=O)NCCCN(C)C,inactive
27,O=C(O)Cc1cc(I)c(Oc2cc(I)c(O)c(I)c2)c(I)c1,inactive
28,CC1CCN(CCCC(=O)c2ccc(F)cc2)CC1,inactive
29,COc1cccc(Br)c1,inactive

# Experiment: A CellTox Green Cytotoxicity Assay to monitor cytotoxicity in HEK293 cells - 32 hour (AID 1224881); further: nearly all actives have a fitted effect of over 40% in size
# Conditions: CellTox Green fluorescence; series mostly up to 76.8 µM
# Method in brief: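 Fluorescence intensity, read at 0, 8, 16, 24, 32 and 40 h of compound treatment, reflected dye binding to DNA of dead HEK293 cells; compounds (23 nL, DMSO) were added 5 h after plating cells with reagent.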
row,Structure (SMILES),Potency
1,NC(=O)CCCCC1CCSS1 (configuration not stated),inactive
2,CCN(CC)C(=O)c1ccc(O)c(OC)c1,inactive
3,CC(C)COC(=O)c1ccccc1O,inactive
4,C1C2OC2C2C1C1CC2C2OC12 (configuration not stated),inactive
5,CC12CCC(CC1=O)C2(C)C (configuration not stated),inactive
6,CCCc1ccccc1O,inactive
7,Nc1ncnc2c1ncn2Cc1c(F)cccc1Cl,inactive
8,CN1[C@@H]2CC[C@H]1CC(NC(=O)n1c(=O)[nH]c3ccccc31)C2 (some centres not stated),inactive
9,COC(=O)[C@H]1[C@H]2C[C@@H]3c4[nH]c5cc(OC)ccc5c4CCN3C[C@H]2C[C@@H](OC(=O)COc2ccc(OC)cc2)[C@@H]1OC,inactive
10,C=C(C)[C@@H]1CCC2=CC(=O)C[C@@H](C)[C@]2(C)C1,inactive
11,Cc1nc(-c2ccc(OCC(C)C)c(C#N)c2)sc1C(=O)O,inactive
12,Cc1ccccc1C(=O)O,inactive
13,CCCCCCCCCCCCCCCCCCOCC(O)CO (configuration not stated),inactive
14,C=C(C)C(=O)NCCC[N+](C)(C)C,inactive
15,CCCCc1ccc2cccc(S(=O)(=O)O)c2c1,inactive
16,C[C@H]1O[C@@H](n2cc(F)c(=O)[nH]c2=O)[C@H](O)[C@@H]1O,inactive
17,CCCCOCC(C)OCC(C)O (configuration not stated),inactive
18,NC(N)=NS(=O)(=O)c1ccc(N)cc1,inactive
19,CC(C)(C)CC(C)(C)N,inactive
20,CC/C=C\CCCCO,inactive
21,CCO[Si](C)(OCC)OCC,inactive
22,COc1cc(CCC(C)=O)ccc1O,inactive
23,CC1(C)SC(C)(C)SC(C)(C)S1,inactive
24,Nc1nc(F)nc2c1ncn2[C@@H]1O[C@H](CO)[C@@H](O)[C@@H]1O,inactive
25,C=C(C)C(=O)NCCCN(C)C,inactive
26,CC1=CC(C)C(C=O)C(C)C1 (configuration not stated),inactive
27,CC1CCN(CCCC(=O)c2ccc(F)cc2)CC1,inactive
28,COc1cccc(Br)c1,inactive

# Source: PubChem BioAssay (Tox21)
